Active and inactive are the calls of the source.
Tests used:
Albumin (Bos taurus) = Albumin (Bos taurus) (UniProt P02769); assay: compounds binding labelled BSA control protein – biochemical, small-molecule microarray, Alexa647 label, 635/667 nm fluorescence, artefact control for SMM control protein annotation, profiling panel (AID 1118); conditions: BSA-A647 binding, fluorescence 635 nm, higher = more signal;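 also: score merges 667 nm emission intensity and signal-to-noise per printed compound spot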
Albumin (Bos taurus), sequence (P02769 whole entry, looked up): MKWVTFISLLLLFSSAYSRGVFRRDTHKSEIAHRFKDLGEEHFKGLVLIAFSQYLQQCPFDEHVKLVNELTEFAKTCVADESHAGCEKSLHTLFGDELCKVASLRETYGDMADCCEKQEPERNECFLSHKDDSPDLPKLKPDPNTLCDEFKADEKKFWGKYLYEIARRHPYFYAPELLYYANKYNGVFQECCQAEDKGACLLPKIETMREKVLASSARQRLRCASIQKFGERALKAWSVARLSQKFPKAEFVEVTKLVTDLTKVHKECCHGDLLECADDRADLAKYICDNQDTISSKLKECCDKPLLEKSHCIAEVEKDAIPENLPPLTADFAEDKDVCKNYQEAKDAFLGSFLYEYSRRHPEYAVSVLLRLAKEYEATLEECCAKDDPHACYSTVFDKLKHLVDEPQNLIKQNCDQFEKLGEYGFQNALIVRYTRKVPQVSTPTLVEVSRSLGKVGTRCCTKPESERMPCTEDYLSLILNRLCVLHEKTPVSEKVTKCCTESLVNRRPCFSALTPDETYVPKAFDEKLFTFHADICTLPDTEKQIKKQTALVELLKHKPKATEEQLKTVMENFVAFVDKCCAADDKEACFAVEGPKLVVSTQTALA

[1] = probe aXIP binding to arrayed compounds – biochemical, NeuroSMM set, 635/667 nm fluorescence, primary screen (AID 1119); conditions: small-molecule microarray, higher = more signal, called active from +8 up or from −8 down;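 also: probe is the protein aXip251-270 applied at 1 µg/mL to compound-printed slides; binding of probe to printed compounds measured as 667 nm fluorescence plus signal to noise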
[2] = probe aNOTCH3 binding on compound microarray – biochemical, small-molecule microarray, 635/667 nm fluorescence, primary screen (AID 1120); conditions: higher = more signal;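 also: probe is a biotin-tagged antibody raised against NOTCH3 rather than NOTCH3 protein; score merges spot fluorescence near 667 nm with spot signal to noise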
[3] = probe aNOTCH2 binding on compound microarray – biochemical, small-molecule microarray, 635/667 nm fluorescence, primary screen (AID 1121); conditions: higher = more signal;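 also: score merges feature fluorescence read at 667 nm with its signal to noise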
[4] = target: Carbonic anhydrase 2 (Homo sapiens) (UniProt P00918); assay: compounds binding carbonic anhydrase 2 – biochemical, small-molecule microarray, Alexa647-labelled CAII, profiling panel (AID 1122); conditions: CAII-A647 binding fluorescence, higher = more signal
[5] = COS7 lysate on small-molecule microarray, probe aHis, 635 nm (AID 1123); conditions: COS7 cell lysate, fluorescence, higher = more signal;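 also: z-score combines 667nm fluorescence intensity with signal-to-noise per printed compound spot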
[6] = probe aLAP1 signal on lysate-treated microarray – cell lysate, small-molecule microarray, COS7 lysate, primary screen (AID 1124); conditions: probe aLAP1, fluorescence, higher = more signal;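 also: lysate comes from COS7 cells expressing LAP1 and is applied at 0.3 µg/mL; score merges spot fluorescence near 667 nm with signal-to-noise over triplicate slides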
Sam68 (KHDRBS1) = assay: compounds binding KHDRBS1 protein – biochemical, small-molecule microarray, 635 nm fluorescence, primary screen (AID 1125); conditions: higher = more signal;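 also: score merges 667 nm channel intensity with signal to noise over triplicate slides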
[7] = system: Chordin-like protein 2 (CHRDL2); assay: compounds binding chordin-like 2 – biochemical, small-molecule microarray, 635 nm fluorescence, primary screen (AID 1126); conditions: fluorescence 635 nm, higher = more signal;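 also: printed compound slides probed with Chrdl2 protein at 4 µg/mL for 1 h at 4 C; score merges 667 nm emission intensity with signal to noise over three replicate slides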
[8] = target: Concanavalin-A (Canavalia ensiformis) (UniProt P02866); assay: compounds binding concanavalin A lectin – biochemical, small-molecule microarray, Alexa647 label, 635 nm, artefact control for SMM control protein annotation, primary screen (AID 1127); conditions: ConA-A647 binding fluorescence, higher = more signal;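 also: z combines 667 nm emission intensity with signal-to-noise across three replicate slides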
Concanavalin-A (Canavalia ensiformis), sequence (P02866 whole entry, looked up): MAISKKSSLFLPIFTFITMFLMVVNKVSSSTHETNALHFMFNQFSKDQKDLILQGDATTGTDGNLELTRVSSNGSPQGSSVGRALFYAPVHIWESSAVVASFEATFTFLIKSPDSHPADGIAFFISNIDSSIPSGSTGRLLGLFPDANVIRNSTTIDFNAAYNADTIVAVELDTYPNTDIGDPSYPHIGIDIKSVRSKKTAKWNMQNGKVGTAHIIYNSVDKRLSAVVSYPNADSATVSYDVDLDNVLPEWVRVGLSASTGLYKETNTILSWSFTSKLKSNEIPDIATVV

[9] = compounds binding Alexa647 anti-His antibody – biochemical, small-molecule microarray, 635 nm fluorescence, artefact control for SMM control protein annotation, primary screen (AID 1128); conditions: higher = more signal;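 also: score merges feature fluorescence with signal-to-noise for each printed compound spot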
[10] = system: Human papillomavirus type 1a E7 protein (residues 1-88); assay: HPV1a E7 small-molecule binders, primary screen, biochemical, small-molecule microarray, residues 1-88, 635 nm (AID 1129); conditions: small-molecule microarray binding, fluorescence 635 nm; higher = more signal
[11] = target: Focal adhesion kinase 1 (Homo sapiens) (UniProt Q05397); assay: PTK2 protein binding on printed compound slides – biochemical, small-molecule microarray, 635/667 nm fluorescence, BSA, DTT, primary screen (AID 1130); conditions: 635 nm fluorescence, higher = more signal;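 also: composite of spot emission at 667 nm and signal to noise over triplicate slides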
Focal adhesion kinase 1 (Homo sapiens), sequence (Q05397 whole entry, looked up): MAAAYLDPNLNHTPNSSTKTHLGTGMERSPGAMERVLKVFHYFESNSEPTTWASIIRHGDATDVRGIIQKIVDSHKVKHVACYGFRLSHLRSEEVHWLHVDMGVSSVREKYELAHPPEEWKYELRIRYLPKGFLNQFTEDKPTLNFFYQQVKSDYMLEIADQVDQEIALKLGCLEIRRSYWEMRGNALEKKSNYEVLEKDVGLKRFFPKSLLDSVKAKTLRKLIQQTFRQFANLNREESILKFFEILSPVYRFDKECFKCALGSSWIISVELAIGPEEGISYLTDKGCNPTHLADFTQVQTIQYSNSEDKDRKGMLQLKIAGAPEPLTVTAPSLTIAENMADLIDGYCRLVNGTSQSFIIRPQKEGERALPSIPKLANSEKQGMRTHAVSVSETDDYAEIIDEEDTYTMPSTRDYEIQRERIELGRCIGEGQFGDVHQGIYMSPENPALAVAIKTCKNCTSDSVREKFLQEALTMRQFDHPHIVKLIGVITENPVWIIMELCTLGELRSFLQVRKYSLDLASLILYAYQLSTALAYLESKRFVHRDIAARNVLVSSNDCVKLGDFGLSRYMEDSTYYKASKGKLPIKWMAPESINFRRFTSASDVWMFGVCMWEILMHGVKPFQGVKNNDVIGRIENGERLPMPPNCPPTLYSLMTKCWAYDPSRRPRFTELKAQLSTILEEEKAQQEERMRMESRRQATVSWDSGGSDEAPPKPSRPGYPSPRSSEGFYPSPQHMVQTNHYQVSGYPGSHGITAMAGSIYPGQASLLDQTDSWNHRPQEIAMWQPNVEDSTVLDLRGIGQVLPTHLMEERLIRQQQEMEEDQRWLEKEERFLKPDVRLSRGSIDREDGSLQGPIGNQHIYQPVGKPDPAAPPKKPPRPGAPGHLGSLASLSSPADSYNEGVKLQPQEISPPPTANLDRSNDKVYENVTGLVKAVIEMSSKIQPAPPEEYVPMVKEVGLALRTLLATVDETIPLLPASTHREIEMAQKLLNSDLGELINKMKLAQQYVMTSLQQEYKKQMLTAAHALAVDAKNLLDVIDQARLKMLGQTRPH

[12] = system: Fibrinogen (Alexa647-labelled); assay: Alexa647-fibrinogen binding to printed small molecules – biochemical, small-molecule microarray, 635/667 nm fluorescence, artefact control for SMM control-protein annotation, profiling panel (AID 1131); conditions: fibrinogen-A647 binding fluorescence, higher = more signal;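 also: z-score merges 667 nm fluorescence with per-spot signal-to-noise over triplicate slides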
[13] = target: Follistatin (Homo sapiens) (UniProt P19883); assay: FST protein binding to printed compounds – biochemical, small-molecule microarray, 635/667 nm fluorescence, primary screen (AID 1132); conditions: 635 nm fluorescence, higher = more signal
Follistatin (Homo sapiens), sequence (P19883 whole entry, looked up): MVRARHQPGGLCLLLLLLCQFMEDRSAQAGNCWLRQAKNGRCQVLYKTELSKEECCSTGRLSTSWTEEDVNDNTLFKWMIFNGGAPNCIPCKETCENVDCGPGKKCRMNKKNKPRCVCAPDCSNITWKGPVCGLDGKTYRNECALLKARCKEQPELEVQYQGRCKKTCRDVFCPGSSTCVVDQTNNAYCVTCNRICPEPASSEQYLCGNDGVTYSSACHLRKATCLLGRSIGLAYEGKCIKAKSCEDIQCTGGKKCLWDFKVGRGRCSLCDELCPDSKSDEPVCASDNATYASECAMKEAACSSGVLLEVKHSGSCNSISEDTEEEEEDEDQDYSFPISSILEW

[14] = target: Fibroblast growth factor 2 (Homo sapiens) (UniProt P09038); assay: basic fibroblast growth factor binding to printed compounds – biochemical, small-molecule microarray, 635/667 nm fluorescence, primary screen (AID 1133); conditions: FGF2, fluorescence 635/667, higher = more signal
Fibroblast growth factor 2 (Homo sapiens), sequence (P09038 whole entry, looked up): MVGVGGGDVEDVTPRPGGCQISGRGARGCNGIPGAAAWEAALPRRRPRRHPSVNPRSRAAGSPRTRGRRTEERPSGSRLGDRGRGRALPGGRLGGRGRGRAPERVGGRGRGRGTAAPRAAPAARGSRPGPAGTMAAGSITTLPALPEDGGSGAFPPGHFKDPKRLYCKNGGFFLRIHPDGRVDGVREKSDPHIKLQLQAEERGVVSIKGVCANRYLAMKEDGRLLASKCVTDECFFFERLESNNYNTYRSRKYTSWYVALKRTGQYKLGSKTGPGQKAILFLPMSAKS

[15] = JC-1 mitochondrial potential readout, lung cancer cells – cell-based, A549, JC-1 fluorescence, basal, 24 h, 100 nL, profiling panel (AID 1138); conditions: higher = more signal;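 also: A549 lung adenocarcinoma cells under basal conditions with no added stimulus; test concentration not given here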
Lefty1 = Lefty1 protein binding to printed compounds – biochemical, small-molecule microarray, 635/667 nm fluorescence, primary screen (AID 1139); conditions: fluorescence 635/667, higher = more signal
[16] = system: wheat germ agglutinin (Triticum aestivum), Alexa647-labelled; assay: Alexa647-WGA lectin binding to printed small molecules – biochemical, small-molecule microarray, 635/667 nm fluorescence, artefact control for SMM control-protein annotation, profiling panel (AID 1140); conditions: WGA-A647 binding, 635 nm fluorescence, higher = more signal;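 also: score merges 667 nm feature emission with signal to noise over triplicate slides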
[17] = target: Luciferin 4-monooxygenase (Photinus pyralis) (UniProt P08659); assay: inhibition of purified Photinus pyralis luciferase – biochemical, luminescence, purified enzyme, 2006 set, primary screen (AID 1141); conditions: purified firefly luciferase, SteadyGlo luminescence, 30 min; higher = more signal, called active from +8 up or from −8 down;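 also: cell-free assay with purified firefly luciferase at 100 ng per well in PBS; test concentration not given here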
Luciferin 4-monooxygenase (Photinus pyralis), sequence (P08659 whole entry, looked up): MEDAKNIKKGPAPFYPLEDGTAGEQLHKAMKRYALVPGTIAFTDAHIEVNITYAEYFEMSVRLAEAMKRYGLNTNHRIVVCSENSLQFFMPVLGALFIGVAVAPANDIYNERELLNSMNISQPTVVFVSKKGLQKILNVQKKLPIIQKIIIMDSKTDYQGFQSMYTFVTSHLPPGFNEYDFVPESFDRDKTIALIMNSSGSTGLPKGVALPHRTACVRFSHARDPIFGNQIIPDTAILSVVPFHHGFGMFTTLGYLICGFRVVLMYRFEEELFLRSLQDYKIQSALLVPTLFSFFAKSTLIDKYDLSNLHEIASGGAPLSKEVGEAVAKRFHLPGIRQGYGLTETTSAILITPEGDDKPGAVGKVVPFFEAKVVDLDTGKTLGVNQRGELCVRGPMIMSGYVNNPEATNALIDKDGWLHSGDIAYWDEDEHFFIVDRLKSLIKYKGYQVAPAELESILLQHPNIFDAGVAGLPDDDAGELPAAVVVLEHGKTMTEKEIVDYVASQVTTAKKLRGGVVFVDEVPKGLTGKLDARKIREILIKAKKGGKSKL

SMILES	composite z-score (Albumin (Bos taurus))	composite Z-score [1]	composite z-score [2]	composite z-score [3]	composite z-score [4]	composite z-score [5]	composite z-score [6]	composite z-score (Sam68 (KHDRBS1))	composite z-score [7]	composite z-score [8]	composite z-score [9]	composite z-score [10]	composite z-score [11]	composite z-score [12]	composite z-score [13]	composite z-score [14]	z-score [15]	composite z-score (Lefty1)	composite z-score [16]	z-score [17]
CCc1cc2c(nc1CC)CCN(CCC(C)=NOC[C@@H](C)[C@H](OCc1ccccc1)C(C)C)C2	0.742	0.551 (inactive)	-0.443	-0.135	-0.25	-0.171	-0.383	-0.16	-1.05	-1.12	2.64	-0.684	-0.846	-1.69	-0.862	-1.39	0.874	-0.465	-0.323	-1.77 (inactive)
CC(C)(C)N1C(=O)[C@H]2[C@H]3[C@H](O)[C@H](O)CC(=NOC[C@@H](O)COCc4ccco4)[C@@H]3CC[C@H]2C1=O	0.617	0.103 (inactive)	-0.0311	-0.0984	-0.129	0.0171	0.227	-0.254	0.107	0.506	-0.329	-0.451	-0.0584	0.961	-0.396	-0.0677	-0.521	-0.211	0.915	-0.124 (inactive)
COC(=O)[C@@H]1CC[C@H](C)[C@@H](c2ccc(C)cc2)N1C(=O)c1ccc(C=NOC[C@@H](O)[C@H]2O[C@@H]3OC(C)(C)O[C@@H]3[C@H]2O)cc1	0.333	-0.187 (inactive)	-0.0014	-0.128	0.368	0.424	0.228	1.02	0.402	0.736	0.266	1.03	0.158	0.953	0.49	0.63	-1.78	0.367	0.506	-0.297 (inactive)
C=CCOCC1CN2[C@@H](CC[C@@H](C)[C@@H]2c2ccc(Br)cc2)C(=O)O1 (stereo not given in full)	-0.509	0.419 (inactive)	-0.0932	-0.189	-0.401	-0.329	0.975	-0.85	0.562	-0.172	0.24	-0.695	-0.262	-0.5	0.119	0.166	1.88	0.262	-0.16	-0.764 (inactive)
O=C1C[C@@H](O)[C@@H](O)[C@@H]2[C@@H]3C(=O)N(c4ccc(F)cc4F)C(=O)[C@@H]3CC[C@H]12	0.422	-0.0025 (inactive)	0.0257	-0.102	0.104	0.517	0.0172	0.495	0.571	0.44	0.387	0.503	0.0336	0.428	0.549	0.401	-0.834	0.645	0.304	-0.211 (inactive)
CCCC[C@H]1CN2[C@@H](CC[C@@H](C)[C@@H]2c2ccc(Br)cc2)C(=O)O1	0.738	0.689 (inactive)	-0.137	-0.183	0.397	0.615	1.59	1.29	0.549	0.764	0.256	1.17	0.307	0.831	0.53	0.198	0.962	0.326	0.542	-2.12 (inactive)
O=C1[C@H]2[C@H]3[C@H](O)[C@H](O)CC(=NOC[C@@H](O)COCc4ccco4)[C@@H]3CC[C@H]2C(=O)N1Cc1ccccc1	-0.123	-0.0662 (inactive)	0.121	-0.102	0.552	0.654	0.173	1.3	1.4	-0.193	0.381	1.26	0.728	-0.956	1.37	0.962	0.0705	0.941	0.265	1.2 (inactive)
CCOC(=O)[C@H](CC(C)C)NC(=O)CCC1CC(OC(=O)NCCc2ccc(F)cc2)CC2(CCCC(COC(=O)NCc3cccc(C(F)(F)F)c3)O2)O1 (stereo not given in full)	0.386	1.35 (inactive)	-0.0003	-0.117	0.475	0.953	-0.0042	1.21	0.273	0.542	0.167	1.15	0.155	0.619	0.579	0.987	-0.208	0.549	0.296	0.507 (inactive)
CCOC(=O)[C@H](Cc1ccccc1)NC(=O)CCC1CC(OC(=O)NCc2cccc3ccccc23)CC2(CCCC(COC(=O)NCCc3ccccc3OC)O2)O1 (stereo not given in full)	0.49	-0.564 (inactive)	0.121	-0.126	0.224	0.474	-0.114	1.19	0.241	0.879	0.704	0.79	0.201	0.287	0.798	0.793	-0.538	0.99	0.404	0.821 (inactive)
CCOC(=O)CCN1C(=O)[C@H]2[C@H]3[C@H](O)[C@H](O)CC(=NNC(=O)OCc4ccccc4)[C@H]3CC[C@H]2C1=O	-0.914	0.734 (inactive)	0.232	-0.0309	-0.67	-1.26	-0.0688	-1.01	1.4	-0.636	-0.954	-0.746	-0.355	-0.714	0.44	0.386	-0.674	0.742	-0.547	0.292 (inactive)
CCOC(=O)[C@H](CC(C)C)NC(=O)CCC1CC(OC(=O)NCCc2ccc(F)cc2)CC2(CCCC(COC(=O)NCc3cccc4ccccc34)O2)O1 (stereo not given in full)	0.426	-0.275 (inactive)	-0.235	0.12	0.276	0.96	-0.138	0.695	0.282	0.873	0.229	0.982	0.2	0.279	1.27	0.634	0.755	0.774	0.0787	0.6 (inactive)
